The source of these data is PubChem BioAssay.

Values without a mark were called inactive. Records with an inconclusive call do not appear. For part of these data: Measured potencies and affinities stand elsewhere. Active and inactive are the calls of the source. Unless noted, the rule behind the calls is not given here.

Experiment [1] is described as follows: compounds altering circadian rhythm period length – cell-based, LOPAC library, luminescence reporter (AID 2774).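 Note: values are relative to mean of DMSO wells on each plate.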 The following applies: circadian reporter cells, at 7 µM, actives lie on both sides.
Experiment [2] has as its system Hepatitis C virus NS3 helicase. As to the kind of experiment: blockers of NS3h binding to ssDNA – biochemical, fluorescence polarization, LOPAC1280 library, primary screen (AID 687035; in the data active = inhibition above about 37%). The note with it: Purified HCV NS3 helicase, Cy5-dT15 ssDNA binding fluorescence polarization; hits give high values; concentration not given here.
A short description of experiment [3]: compounds altering Cy5-DNA-NS3h complex signal – biochemical, LOPAC1280, artefact control for HCV NS3 helicase inhibitor project (AID 687037). The following applies: Cy5-DNA-NS3h complex fluorescence interference counterscreen. A general note: The purpose of a counterscreen is to sort out artefacts and off-target activity.
Experiment [4] is described as follows: blockers of cellular phospholipid synthesis – cell-based, LOPAC library, screen 4, primary screen (AID 1347384). The following applies: animal cells, phospholipid biosynthesis inhibition screen; at 10 µM.
Experiment [5] can be described thus: viability loss in pontine glioma line – cell-based, SU-DIPG-XIII, MIPE5.0, CellTiter-Glo, qHTS, dose response (AID 1347064; cut-off not given, nearly all actives have AC50 up to about 23 µM;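 for AC50: cells exposed to compound for 48 hours before the viability read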). The following applies: CellTiter-Glo ATP luminescence. Background: In ATP-based viability assays light output follows the ATP content of the culture.
Experiment [6] in a line: antimalarial activity against Dd2 strain (AID 2302;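 active = growth inhibition above 50% at the single 2 µM test dose, taken to imply half-maximal potency below 2 µM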;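 note: 0% = DMSO untreated growth and 100% = chloroquine plus artemisinin killed control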). The note with it: P. falciparum Dd2 in RBCs, LDH growth readout, 72 h; at 2 µM; hits give high values.
Experiment [7] is described as follows: human hepatoma cell viability loss – ATP luminescence, cytotoxicity control for P. falciparum antimalarial project, primary screen (AID 2303;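 active = inhibition above 50%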;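 note: 0% = DMSO wells and 100% = digitonin-killed cells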). The following applies: HepG2 viability, 24-48 h, at 10 µM, hits give high values.
The target in experiment [8] is L-lactate dehydrogenase (Plasmodium falciparum (isolate CDC / Honduras)) (UniProt Q27743). As to the kind of experiment: PfLDH activity inhibition – cell lysate, 3D7 strain, counter-screen for P. falciparum growth inhibition project (AID 2304).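 Note: 0% = vehicle and 100% = reference inhibitor.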 The following applies: P. falciparum 3D7 crude extract, LDH APAD/NBT absorbance; at 2 µM; hits give high values.
L-lactate dehydrogenase (Plasmodium falciparum (isolate CDC / Honduras)), sequence (Q27743 whole entry, looked up): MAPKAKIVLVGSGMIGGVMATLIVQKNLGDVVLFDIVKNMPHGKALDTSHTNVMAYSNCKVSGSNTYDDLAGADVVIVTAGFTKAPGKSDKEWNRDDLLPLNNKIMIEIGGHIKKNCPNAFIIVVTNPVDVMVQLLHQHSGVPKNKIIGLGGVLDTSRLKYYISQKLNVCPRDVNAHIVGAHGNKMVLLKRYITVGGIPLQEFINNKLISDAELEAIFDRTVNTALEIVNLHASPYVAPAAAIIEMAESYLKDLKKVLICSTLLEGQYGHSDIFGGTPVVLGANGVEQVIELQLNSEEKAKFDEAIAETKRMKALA
Experiment [9] in a line: inhibition of 3D7 malaria parasite growth – strain 3D7 (AID 2306).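 Note: 0% = DMSO wells and 100% = chloroquine plus artemisinin control wells.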 The note with it: P. falciparum 3D7 erythrocytic growth, LDH absorbance, 72 h; at 2 µM; hits give high values.
Experiment [10] concerns the target Calcium-dependent protein kinase 1 (Plasmodium falciparum (isolate 3D7)) (UniProt P62344). As to the kind of experiment: PfCDPK1 kinase inhibitors, biochemical, TCAMS library (AID 1159585; cut-off not given, nearly all actives have IC50 up to about 0.98 µM;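 note: inhibitors leave more ATP so luminescence rises with inhibition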). The note with it: recombinant PfCDPK1, Kinase-Glo ATP depletion luminescence. (In general: Kinase-Glo reads ATP consumption through a luciferase reaction.)
The target of experiment [11] is Plasmodium falciparum protein kinase 6 (PK6, PF3D7_1337100) (UniProt Q8IDW1). The experiment in a line: PfPK6 kinase inhibitors, biochemical, TCAMS library (AID 1159586). The note with it: recombinant PfPK6, Kinase-Glo ATP depletion luminescence.
Plasmodium falciparum protein kinase 6 (PK6, PF3D7_1337100), sequence (Q8IDW1 1-305): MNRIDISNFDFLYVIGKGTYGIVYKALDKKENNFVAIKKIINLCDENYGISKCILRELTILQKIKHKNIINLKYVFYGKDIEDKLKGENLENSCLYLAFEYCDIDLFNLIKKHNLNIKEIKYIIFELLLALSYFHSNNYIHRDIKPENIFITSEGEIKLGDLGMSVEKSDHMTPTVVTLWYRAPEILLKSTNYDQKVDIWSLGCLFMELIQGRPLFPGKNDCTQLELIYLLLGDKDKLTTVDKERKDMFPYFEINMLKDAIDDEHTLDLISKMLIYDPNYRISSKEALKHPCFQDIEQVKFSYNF
Experiment [12] addresses Protein kinase 7 (PK7), Plasmodium falciparum 3D7 (PF3D7_0213400) (UniProt Q7YTF7). The experiment in a line: inhibition of Plasmodium PK7 catalytic activity – biochemical, TCAMS antimalarial set, Kinase-Glo luminescence (AID 1159587). The following applies: recombinant PfPK7, Kinase-Glo ATP depletion luminescence.
Experiment [13] concerns the target Calcium-dependent protein kinase 4 (Plasmodium falciparum (isolate 3D7)) (UniProt Q8IBS5). As to the kind of experiment: PfCDPK4 kinase inhibitors, biochemical, TCAMS library (AID 1159588; cut-off not given, nearly all actives have IC50 up to about 0.91 µM). The following applies: recombinant PfCDPK4, Kinase-Glo ATP depletion luminescence.
Experiment [14] concerns Aerobactin synthetase IucA (Klebsiella pneumoniae). As to the kind of experiment: inhibition of K. pneumoniae IucA enzyme – biochemical, Tocris library, absorbance (AID 1345561).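 Note: 100% = enzyme without compound and 0% = no enzyme.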 The following applies: purified IucA enzyme assay, absorbance (OD) read-out; hits give low values;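 tested at 8 µM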.
Experiment [15] is described as follows: chitosan synthesis blockers in C. neoformans – flow cytometry, Cibacron Brilliant Red staining (AID 1347148).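 Note: compound exposure lasted three days at 37 degrees C.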 The note with it: Cryptococcus neoformans chitosan, hits give low values; at 99.1 µM unless noted.
Experiment [16] concerns the target Tyrosine-protein kinase ABL1 (Homo sapiens) (UniProt P00519). The experiment in a line: PubChem AID 493040. The note with it: kinase panel binding, pKi.
Experiment [17] can be described thus: compounds altering viability of human ES cells (AID 493140).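 Note: cells exposed to compounds for four days before counting.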 The note with it: human embryonic stem cell survival screen; hits give high values.

Protein kinase 7 (PK7), Plasmodium falciparum 3D7 (PF3D7_0213400), sequence (Q7YTF7 1-343): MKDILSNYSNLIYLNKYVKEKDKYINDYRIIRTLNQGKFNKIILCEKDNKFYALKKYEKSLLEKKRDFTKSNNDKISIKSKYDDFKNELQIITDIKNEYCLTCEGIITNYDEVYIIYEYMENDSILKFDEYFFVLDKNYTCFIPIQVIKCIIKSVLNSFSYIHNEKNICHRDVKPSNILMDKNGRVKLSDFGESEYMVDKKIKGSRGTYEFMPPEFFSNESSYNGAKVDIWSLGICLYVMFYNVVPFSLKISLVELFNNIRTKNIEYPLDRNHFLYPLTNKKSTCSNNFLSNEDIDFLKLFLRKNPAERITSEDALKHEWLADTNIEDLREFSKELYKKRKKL
Calcium-dependent protein kinase 4 (Plasmodium falciparum (isolate 3D7)), sequence (Q8IBS5 whole entry, looked up): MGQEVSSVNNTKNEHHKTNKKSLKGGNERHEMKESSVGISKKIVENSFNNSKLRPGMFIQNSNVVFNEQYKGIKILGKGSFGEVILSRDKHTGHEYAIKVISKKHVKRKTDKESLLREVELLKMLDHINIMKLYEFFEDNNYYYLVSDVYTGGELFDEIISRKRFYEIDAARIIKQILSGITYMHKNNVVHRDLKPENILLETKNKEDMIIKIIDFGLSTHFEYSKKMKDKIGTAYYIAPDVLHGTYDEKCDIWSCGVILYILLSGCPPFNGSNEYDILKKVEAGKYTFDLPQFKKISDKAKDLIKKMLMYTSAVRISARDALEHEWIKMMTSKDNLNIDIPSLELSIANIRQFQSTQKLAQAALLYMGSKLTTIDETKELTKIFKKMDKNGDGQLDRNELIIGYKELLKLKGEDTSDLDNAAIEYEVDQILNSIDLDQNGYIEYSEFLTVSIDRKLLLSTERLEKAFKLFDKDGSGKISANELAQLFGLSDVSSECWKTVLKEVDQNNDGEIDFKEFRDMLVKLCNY
Calcium-dependent protein kinase 1 (Plasmodium falciparum (isolate 3D7)), sequence (P62344 whole entry, looked up): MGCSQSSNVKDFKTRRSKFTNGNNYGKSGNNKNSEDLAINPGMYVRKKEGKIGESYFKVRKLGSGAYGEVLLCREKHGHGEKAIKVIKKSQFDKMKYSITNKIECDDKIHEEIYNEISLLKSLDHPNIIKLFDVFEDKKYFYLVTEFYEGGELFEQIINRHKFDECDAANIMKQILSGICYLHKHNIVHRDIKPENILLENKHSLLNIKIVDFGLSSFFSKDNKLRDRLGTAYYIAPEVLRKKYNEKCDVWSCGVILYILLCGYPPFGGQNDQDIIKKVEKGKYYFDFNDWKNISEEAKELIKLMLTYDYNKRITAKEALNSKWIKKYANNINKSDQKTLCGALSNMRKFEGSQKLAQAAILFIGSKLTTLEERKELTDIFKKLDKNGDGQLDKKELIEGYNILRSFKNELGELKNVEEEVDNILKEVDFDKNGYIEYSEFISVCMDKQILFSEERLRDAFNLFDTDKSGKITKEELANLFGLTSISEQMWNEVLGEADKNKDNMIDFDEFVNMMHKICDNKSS
Tyrosine-protein kinase ABL1 (Homo sapiens), sequence (P00519 whole entry, looked up): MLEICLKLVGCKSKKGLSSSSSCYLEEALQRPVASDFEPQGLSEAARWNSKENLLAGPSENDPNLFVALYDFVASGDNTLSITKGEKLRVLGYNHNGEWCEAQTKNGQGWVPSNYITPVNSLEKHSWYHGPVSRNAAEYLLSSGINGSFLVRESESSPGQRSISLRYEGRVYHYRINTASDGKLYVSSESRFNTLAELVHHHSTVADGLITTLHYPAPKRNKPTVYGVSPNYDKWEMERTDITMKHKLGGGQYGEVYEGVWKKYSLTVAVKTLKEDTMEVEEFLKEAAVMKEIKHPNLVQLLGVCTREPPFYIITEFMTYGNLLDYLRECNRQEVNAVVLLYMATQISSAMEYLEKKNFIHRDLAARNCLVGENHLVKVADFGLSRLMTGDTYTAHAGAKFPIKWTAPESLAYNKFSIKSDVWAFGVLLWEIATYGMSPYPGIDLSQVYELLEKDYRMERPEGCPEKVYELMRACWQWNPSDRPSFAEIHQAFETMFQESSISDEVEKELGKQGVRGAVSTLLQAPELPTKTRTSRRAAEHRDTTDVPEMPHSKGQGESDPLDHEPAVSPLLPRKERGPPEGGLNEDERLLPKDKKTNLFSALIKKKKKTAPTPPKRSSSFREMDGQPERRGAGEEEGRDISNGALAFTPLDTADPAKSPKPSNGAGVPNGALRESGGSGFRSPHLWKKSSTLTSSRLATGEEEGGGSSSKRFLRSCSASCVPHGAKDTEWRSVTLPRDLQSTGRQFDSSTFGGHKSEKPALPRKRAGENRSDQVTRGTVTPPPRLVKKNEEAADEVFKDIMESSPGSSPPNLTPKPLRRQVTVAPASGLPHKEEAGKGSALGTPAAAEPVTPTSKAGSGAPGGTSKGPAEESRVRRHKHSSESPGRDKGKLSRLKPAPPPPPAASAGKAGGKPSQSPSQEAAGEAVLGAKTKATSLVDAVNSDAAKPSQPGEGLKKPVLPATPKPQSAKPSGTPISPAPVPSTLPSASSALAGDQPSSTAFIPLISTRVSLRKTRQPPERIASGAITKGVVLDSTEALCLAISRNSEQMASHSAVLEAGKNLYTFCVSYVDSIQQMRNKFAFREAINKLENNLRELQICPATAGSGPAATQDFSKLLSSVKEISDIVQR

One may read the inhibition as the change of the read-out against control, counted positive when it falls. As to `CN(C)c1cc2c(Nc3ccc4c(cnn4Cc4ccccc4)c3)ncnc2cn1`, the period change in experiment [1] was 0.33 h. Also, the inhibition in experiment [2] was -1%. Further, in [3], the fluorescence ratio (interference) is 1. Also, in experiment [4], the compound was called inactive.
The term AC50 denotes the midpoint of the concentration-response curve, whichever way the signal moves. With `Cn1cc(/C=C2\C(=O)Nc3cccnc32)c2ccccc21`, in [5], the AC50 was 8.33 µM (active).
For `Cc1ccc(O)cc1Nc1ccnc2cc(-c3ccccn3)ccc12`, the growth inhibition was 98% (active) in experiment [6] and 97% (active) in experiment [9]. Besides, the inhibition in experiment [7] was 6%; in [8] it was -2%. Moreover, the outcome in experiment [10], in experiment [11], in [12] and in [13] was inactive.
As a reminder, the remaining activity is the signal under treatment as a percentage of the control signal. Turning to `Fc1ccc(-c2nc3n(c2-c2ccncc2)CCS3)cc1`, in experiment [14], the remaining activity is 117%.
On to `Cn1c(=O)c(Oc2ccc(F)cc2F)cc2cnc(NC3CCOCC3)nc21`, for which, in [5], the compound was called inactive.
With `NC(=O)c1ccc(-c2nc(-c3ccc4c(c3)OCO4)c(-c3ccccn3)[nH]2)cc1`, in experiment [14], the remaining activity is 110%. In addition, the fold fluorescence in experiment [15] was 18.6 [at 130.1 µM]. Also, in experiment [16], the call was inactive.
With `Nc1ncnc2occ(-c3ccc(NC(=O)Nc4cc(C(F)(F)F)ccc4F)cc3)c12`, the growth inhibition in experiment [6] and in [9] was 99% (active) each time. The inhibition was 57% (active) in experiment [7] and -1% in experiment [8]. The outcome in experiment [12] and in experiment [13] was inactive.
Consider `CN(C)c1cc2c(Nc3ccc4nc(Cc5ccccc5)[nH]c4c3)ncnc2cn1`, for which the growth inhibition was 29% in experiment [6] and 85% (active) in [9]. The results for the inhibition in experiment [7] and in [8] were 11% and 0%, respectively. The result in experiment [10], in experiment [11], in experiment [12] and in experiment [13] was inactive.
As to `Cn1cc(C2=C(c3cn(CCCSC(=N)N)c4ccccc34)C(=O)NC2=O)c2ccccc21`, in [17], the survival was 72.7. In experiment [14], the remaining activity is 106%. The fold fluorescence in [15] is 10.1 [at 109.3 µM].
Turning to `COc1ccc(-c2oc3ncnc(N)c3c2-c2ccc(NC(=O)Nc3cc(C(F)(F)F)ccc3F)cc2)cc1`, the AC50 in [5] was 3.72 µM (active).
